In PubChem BioAssay (NCATS):
Records with an inconclusive call do not appear. A call without a number means that no potency is given here. The source made the active and inactive calls. Calls follow the shape of the dose curve; as a rule, active = well fitted inhibition curve with a large enough effect; inconclusive = small, poorly fitted or top-dose-only effect; inactive = flat fitted curve, though single readings scatter.

Molecular target: Calcium and integrin-binding protein 1 (Homo sapiens) (UniProt Q99828)
Assay: Primary qHTS for Identification of Calcium Integrin Binding Protein 1 (CIB1) Competitor (AID 1508620); also: top concentration of the series differs between compounds
Settings: CIB1-GST / FITC-alphaIIb peptide fluorescence polarization; series mostly up to 114 µM
How it was run: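 Fluorescence polarization competition: GST-tagged CIB1 (1 uM final) preincubated with compound 15 min at room temperature, then FITC-labelled alphaIIb peptide (100 nM final) added. After 15 min at room temperature, polarization read at Ex 480/Em 540.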

Sequence of Calcium and integrin-binding protein 1 (Homo sapiens) (Q99828 whole entry, looked up): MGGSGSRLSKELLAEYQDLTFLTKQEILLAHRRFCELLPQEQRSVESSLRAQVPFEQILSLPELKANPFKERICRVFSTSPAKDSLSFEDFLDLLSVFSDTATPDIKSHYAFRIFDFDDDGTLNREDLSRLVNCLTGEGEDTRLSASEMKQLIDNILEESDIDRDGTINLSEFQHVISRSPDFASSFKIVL

| SMILES | Potency |
| --- | --- |
| CCc1nn2c(=O)cc(NC3CNC3)nc2s1 | inactive |
| CCN1CCN(C(=O)CCN(CC(C)C)c2nc(-c3cccs3)nc3ccccc23)CC1 | inactive |
| O=C1CCCC2=C1C(c1cccc(Cl)c1)N=C(Nc1nc3ccccc3o1)N2 (stereo not given) | inactive |
| Cc1cc2c(s1)c1cnn(Cc3cccc(C(F)(F)F)c3)c(=O)c1n2C | inactive |
| COc1cccc(CN2C(=O)c3ccccc3NC2c2ccc(OC)c(COc3c(C)cc(NC(C)=O)cc3C)c2)c1 (stereo not given) | inactive |
| CC(=O)c1ccc(N2CCN(S(=O)(=O)c3ccc4c(c3)CCCC(=O)N4)CC2)cc1 | inactive |
| O=C(O)c1ccc(O)c2ncc(N3CCCN(CCCc4ccncc4)CC3)cc12 | inactive |
| CC(C)(C)OC(=O)N1CCN(c2cnc(NCc3ccc(-c4ccc(C#N)cc4)o3)nc2)CC1 | inactive |
| COCC1CCCN(C(=O)CC(c2ccc3c(c2)OCO3)c2c(O)cc(OC)cc2OC)C1 (stereo not given) | inactive |
| Cn1c2cc(B(O)O)sc2c2cnn(Cc3ccc(F)cc3F)c(=O)c21 | inactive |
| COc1ccc(C2=Nn3c(nnc3-c3ccccc3F)SC2)cc1OCC1CC1 | inactive |
| Cc1ccc(NC(=O)CN2C(=O)N/C(=C\c3cccn3-c3cccc(-c4nn[nH]n4)c3)C2=O)cc1 | inactive |
| O=C1CCCC2=C1C(c1[nH]ncc1Cl)NC(=NCCc1ccc(O)cc1)N2 (stereo not given) | inactive |
| Cc1sc(C)c2c1C(=O)NS2(=O)=O | inactive |
| O=C(/C=C/c1cccc(Cl)c1)Nc1cccc([S+](=O)([O-])Nc2ccccc2F)c1 | inactive |
| Cc1ccc(-c2ccc(=O)n(CC(=O)N(C)C3CCCCCC3)n2)cc1 | inactive |
| CCc1nn2c(=O)cc(-c3ccncc3)nc2s1 | inactive |
| NC(=O)C1CCN(c2nc(-c3ccccc3-c3ccccc3)cs2)CC1 | inactive |
| COc1cc(F)c(S(=O)(=O)N2CCCN(S(=O)(=O)c3cccc(NC(C)=O)c3)CC2)c(F)c1 | inactive |
| COc1cc(F)cc(F)c1[S+](=O)([O-])N1CCN([S+](=O)([O-])c2ccc3c(c2)OCCO3)CC1 | inactive |

| SMILES | Potency |
| --- | --- |
| CC(=O)c1ccc(N2CCN(S(=O)(=O)c3ccc4c(c3)CC(C)N4C(C)=O)CC2)cc1 (stereo not given) | inactive |
| Cc1ccc(Cn2ncc3c4sc(C)cc4n(C)c3c2=O)cc1 | inactive |
| COc1ccc(C2Nc3ccccc3C(=O)N2Cc2ccco2)cc1COc1cccc(NC(C)=O)c1 (stereo not given) | inactive |
| COC(=O)c1nc(Nc2cc(F)cc(F)c2)nc(NC2CCCC2)n1 | inactive |
| COc1ccccc1NS(=O)(=O)c1cc(NC(=O)c2ccccc2)ccc1N1CCCC1 | inactive |
| Cc1sc(NC(=O)Cc2ccc3c(c2)OCO3)nc1-c1ccc2c(c1)CCN2C(=O)c1ccccc1C(F)(F)F | inactive |
| N#Cc1nc(Nc2cccc([N+](=O)[O-])c2)nc(NC2CCCC2)n1 | inactive |
| Cc1cnc(-c2ccccc2C(C)C)nc1NCC1CCN(C2COC2)CC1 | inactive |
| COc1ccc(N2Cc3cccc(C(=O)O)c3C2=O)c(OC)c1 | inactive |
| Cc1ccc(-c2ccc(=O)n(CCNC(C)c3ccco3)n2)cc1 (stereo not given) | inactive |
| CCOC(=O)c1ccc(-n2cnc3c(c2=N)C(c2cccc(OC)c2)c2c(ccc4ccccc24)O3)cc1 (stereo not given) | inactive |
| COc1cccc(C2=Nn3c(nnc3-c3ccc(OC)cc3OC)SC2)c1 | inactive |
| N#Cc1ccc(-c2ccc(=O)n(CC(=O)NCCc3ccccc3)n2)cc1 | inactive |
| CC(C)(C)[C@H](NC(=O)c1ccc(N)c(Cl)c1)C(=O)N1CCC[C@H]1C(=O)N[C@H](C#N)Cc1nn[nH]n1 | inactive |
| Oc1ccc(CCc2ccccc2)c2cccnc12 | inactive |
| COc1ccc(CC(=O)Nc2nc(-c3ccc4c(c3)CCN4C(=O)c3ccccc3C)c(C)s2)cc1 | inactive |
| Cc1cc2c(s1)c1cnn(Cc3cc(C(F)(F)F)ccc3F)c(=O)c1n2C | inactive |
| O=C(Nc1cncc(O)c1)c1cccs1 | inactive |
| CC1=C(C(=O)Nc2nnc(-c3ccccc3)s2)C(c2nn(C)cc2Cl)N=C(Nc2nc3ccccc3o2)N1 (stereo not given) | inactive |
| COc1ccccc1-c1csc(N2CCC(C(N)=O)CC2)n1 | inactive |
